# Test results from PubChem BioAssay AID1159580 (chemical genetic matrix, 2015).
# Where “and” joins values, the source holds several entries; their conditions need not be identical. Identical values can stand only once. The campaign covered roughly 5,500 compounds. About 2,000 (36%) were called active. About 18% were inconclusive and are not listed. The list shows a part of the results. Values without a mark were called inactive. Cut-off read from the data, not from the text of the source: active = normalized growth mostly below about 0.91 (no sharp cut-off); inconclusive = no clear call, values can overlap the other calls; inactive = mostly above about 0.92.
# Assay: chemical genetic growth profiling, strain panel (AID 1159580);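 note: tested at 20 µM; growth read once vehicle control cultures reached saturation at 30 °C; 1 = growth at the plate median or of vehicle wells; lower values mean less growth of the strain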
# Settings: S. cerevisiae deletion strains, growth OD
smiles,measurement,setting,value
Nc1cc(-c2ccncc2)c[nH]c1=O,normalized growth,"locus YAL021C, strain ccr4, hits give low values",0.86 (active)
same,normalized growth,"locus YAL026C, strain drs2, hits give low values",0.802 (active)
same,normalized growth,"locus YAL030W, strain snc1, hits give low values",0.885 (active)
same,normalized growth,"locus YBL061C, strain skt5, hits give low values",0.899 (active)
same,normalized growth,"locus YBR009C, strain hhf1, hits give low values",0.671 (active)
same,normalized growth,"locus YBR021W, strain FUR4, hits give low values",0.952
same,normalized growth,"locus YBR023C, strain chs3, hits give low values",0.832 (active)
same,normalized growth,"locus YBR171W, strain sec66, hits give low values",0.966
same,normalized growth,"locus YBR229C, strain ROT2, hits give low values",0.952
same,normalized growth,"locus YBR231C, strain swc5, hits give low values",0.562 (active)
same,normalized growth,"locus YBR279W, strain paf1, hits give low values",0.63 (active)
same,normalized growth,"locus YCL011C, strain gbp2, hits give low values",0.833 (active)
same,normalized growth,"locus YCL016C, strain dcc1, hits give low values",0.567 (active)
same,normalized growth,"locus YCL029C, strain bik1, hits give low values",0.988
same,normalized growth,"locus YCL061C, strain MRC1, hits give low values",0.901 (active)
same,normalized growth,"locus YCL069W, strain vba3, hits give low values",0.757 (active)
same,normalized growth,"locus YCR088W, strain abp1, hits give low values",0.925
same,normalized growth,"locus YDL005C, strain med2, hits give low values",0.971
same,normalized growth,"locus YDL035C, strain GPR1, hits give low values",0.907
same,normalized growth,"locus YDL040C, strain nat1, hits give low values",0.936
same,normalized growth,"locus YDL074C, strain BRE1, hits give low values",0.913
same,normalized growth,"locus YDL101C, strain DUN1, hits give low values",0.994
same,normalized growth,"locus YDL134C, strain PPH21, hits give low values",0.823 (active)
same,normalized growth,"locus YDL185W, strain tfp1, hits give low values",0.973
same,normalized growth,"locus YDL192W, strain arf1, hits give low values",0.974
same,normalized growth,"locus YDR001C, strain nth1, hits give low values",0.972
same,normalized growth,"locus YDR069C, strain doa4, hits give low values",0.885 (active)
same,normalized growth,"locus YDR101C, strain arx1, hits give low values",0.977
same,normalized growth,"locus YDR137W, strain rgp1, hits give low values",0.976
same,normalized growth,"locus YDR159W, strain sac3, hits give low values",0.928
same,normalized growth,"locus YDR162C, strain NBP2, hits give low values",0.949
same,normalized growth,"locus YDR195W, strain ref2",0.951
same,normalized growth,"locus YDR297W, strain sur2, hits give low values",0.856 (active)
same,normalized growth,"locus YDR318W, strain mcm21, hits give low values",0.809 (active)
same,normalized growth,"locus YDR334W, strain swr1, hits give low values",0.664 (active)
same,normalized growth,"locus YDR335W, strain msn5, hits give low values",0.934
same,normalized growth,"locus YDR388W, hits give low values",0.919 (active)
same,normalized growth,"locus YDR392W, strain spt3, hits give low values",0.265 (active)
same,normalized growth,"locus YDR502C, strain sam2, hits give low values",0.926
same,normalized growth,"locus YEL003W, strain gim4, hits give low values",0.624 (active)
same,normalized growth,"locus YEL037C, strain rad23, hits give low values",0.937
same,normalized growth,"locus YEL061C, strain CIN8 (second series), hits give low values",0.787 (active)
same,normalized growth,"locus YEL061C, strain CIN8, hits give low values",0.98
same,normalized growth,"locus YER015W, strain faa2, hits give low values",0.993
same,normalized growth,"locus YER016W, strain bim1, hits give low values",0.672 (active)
same,normalized growth,"locus YER110C, hits give low values",0.983
same,normalized growth,"locus YER111C, strain swi4, hits give low values",0.979
same,normalized growth,"locus YER155C, strain BEM2 (second series), hits give low values",0.368 (active)
same,normalized growth,"locus YER155C, strain BEM2, hits give low values",0.963
same,normalized growth,"locus YER167W, strain BCK2, hits give low values",0.86 (active)
same,normalized growth,"locus YFR010W, strain ubp6, hits give low values",0.863 (active)
same,normalized growth,"locus YGL078C, strain dbp3, hits give low values",0.976
same,normalized growth,"locus YGL086W, strain mad1, hits give low values",0.872 (active)
same,normalized growth,"locus YGL167C, strain pmr1, hits give low values",0.974
same,normalized growth,"locus YGL173C, strain kem1, hits give low values",0.715 (active)
same,normalized growth,"locus YGL227W, strain vid30, hits give low values",0.96
same,normalized growth,"locus YGL240W, strain doc1, hits give low values",0.684 (active)
same,normalized growth,"locus YGL248W, strain PDE1, hits give low values",0.678 (active)
same,normalized growth,"locus YGL253W, strain hxk2, hits give low values",0.523 (active)
same,normalized growth,"locus YGR078C, strain PAC10, hits give low values",0.527 (active)
same,normalized growth,"locus YGR135W, strain pre9, hits give low values",0.945
same,normalized growth,"locus YGR229C, strain SMI1, hits give low values",0.923
same,normalized growth,"locus YGR252W, strain gcn5, hits give low values",0.706 (active)
same,normalized growth,"locus YHR013C, strain ard1, hits give low values",0.506 (active)
same,normalized growth,"locus YHR027C, strain rpn1, hits give low values",0.872 (active)
same,normalized growth,"locus YHR030C, strain SLT2, hits give low values",0.959 and 1.04
same,normalized growth,"locus YHR079C, strain IRE1 (second series), hits give low values",0.988
same,normalized growth,"locus YHR079C, strain IRE1, hits give low values",1.04
same,normalized growth,"locus YHR094C, strain hxt1, hits give low values",0.978
same,normalized growth,"locus YHR129C, strain ARP1, hits give low values",0.961
same,normalized growth,"locus YHR142W, strain chs7, hits give low values",0.705 (active)
same,normalized growth,"locus YHR200W, strain rpn10, hits give low values",0.974
same,normalized growth,"locus YIL066C, strain RNR3, hits give low values",0.74 (active)
same,normalized growth,"locus YIL073C, strain SPO22, hits give low values",0.713
same,normalized growth,"locus YIL125W, strain kgd1, hits give low values",0.982
same,normalized growth,"locus YIR030C, strain dcg1, hits give low values",0.988
same,normalized growth,"locus YJL092W, strain hpr5, hits give low values",0.923
same,normalized growth,"locus YJL095W, strain BCK1 (second series), hits give low values",0.714 (active)
same,normalized growth,"locus YJL095W, strain BCK1, hits give low values",0.961 and 1.01
same,normalized growth,"locus YJL115W, strain asf1, hits give low values",0.932
same,normalized growth,"locus YJL129C, strain trk1, hits give low values",0.94
same,normalized growth,"locus YJL134W, strain LCB3, hits give low values",0.994
same,normalized growth,"locus YJL154C, strain vps35, hits give low values",0.964
same,normalized growth,"locus YJL164C, strain tpk1, hits give low values",0.69 (active)
same,normalized growth,"locus YJL166W, strain qcr8, hits give low values",0.539 (active)
same,normalized growth,"locus YJL168C, strain set2, hits give low values",0.986
same,normalized growth,"locus YJL187C, strain SWE1 (second series), hits give low values",0.96
same,normalized growth,"locus YJL187C, strain SWE1, hits give low values",0.755 (active)
